# In the supplement of paper PMC8728848:
# Only a selection was taken, and the strongest signals are over-represented in it overall.
# B1: PX14404-bvu-534-26-534 (Bacteroides vulgatus) (protein)
# chain: EDPRGKLTPENFFSTQDELNMSIYALYQKVNLSQVYTNMQLPQWQGDDITTNPGSNKQPAAEMDKFAAANNNKGVKDAWNMHYAIVKAANLIIQGASKTPTTQDEINIALGQAKFWRAYAYFTLVRLWGPLPMNLDNVNDDYTKPLSPVEEVYGHIVQDLTEAEAVLPTGYSGSPRFLNGVNVYVTRQAAKSTLAAVYMAMAGWPMNKTEYYAKAAEKAKEVIEGVNRGEYEYKLDKDYKDVYAMSNNYNNETVLGINYSPFVDWAQDSELTSCNQFESLGGWGDAWGEIRFWKEFPDGPRKDATYDPKIRLKDGTLVDWWELKEDGTPVVPEHHPMFSIFSVNWDPASKVNTSAPYDYTKPASQNMCNDHRHRIIRYSEVLLWYAEAKARTGQTDELAFKCLNDVRERAGLEPLTGLSADDLAEAAYKEHGWEVAGYWVALVTRRADQFRMNRLKDTFKERAENTAVEVADGILVKESVEYTNRTWSDNLMYLPYPDMDSQKNPNLVR
# Experiments:
# Assay in all cases: glycan array binding signal (z-score within array); higher = stronger binding
# Conditions in all cases: glycan notation: IUPAC condensed, linker removed
# [1] = biological target: Fuc(a1-2)Gal(b1-3)GalNAc(a1-3)[Fuc(a1-2)]Gal(b1-4)GlcNAc
# Outline: (§1)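 Glycan array data came from 3228 arrays in the Consortium for Functional Glycomics database, and only arrays with an available protein sequence were kept. Glycan names were put into IUPAC-condensed notation, and columns mapping to the same glycan were averaged. The binding signal is a within-array Z-score, averaged across arrays of one protein sequence run at different concentrations or buffers and across linkers. A negative Z-score can be read as non-binding.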
# [2] = biological target: Fuc(a1-2)Gal(b1-3)GalNAc(b1-3)Gal(a1-4)Gal(b1-4)Glc
# Outline: as §1
# [3] = biological target: Fuc(a1-2)Gal(b1-3)GalNAc(b1-4)[Neu5Ac(a2-3)]Gal(b1-4)Glc
# Outline: as §1
# [4] = biological target: Fuc(a1-2)Gal(b1-3)GlcNAc(b1-3)[Fuc(a1-2)Gal(b1-3)GlcNAc(b1-6)]GalNAc
# Outline: as §1
# Fuc(a1-2)Gal(b1-4)Glc6S = biological target: Fuc(a1-2)Gal(b1-4)Glc6S
# Outline: as §1
# Fuc(a1-2)Gal6S(b1-4)Glc = biological target: Fuc(a1-2)Gal6S(b1-4)Glc
# Outline: as §1
# [5] = biological target: Fuc(a1-2)[Gal(a1-3)]Gal(b1-3)GalNAc
# Outline: as §1
# [6] = biological target: Fuc(a1-2)[Gal(a1-3)]Gal(b1-4)GlcNAc(b1-3)[Fuc(a1-2)[Gal(a1-3)]Gal(b1-4)GlcNAc(b1-6)]GalNAc
# Outline: as §1
# [7] = biological target: Fuc(a1-2)[Gal(a1-4)]Gal(b1-4)GlcNAc
# Outline: as §1
# [8] = biological target: Fuc(a1-2)[GalNAc(a1-3)]Gal(b1-4)GlcNAc(b1-2)Man(a1-3)[Fuc(a1-2)[GalNAc(a1-3)]Gal(b1-4)GlcNAc(b1-2)Man(a1-6)]Man(b1-4)GlcNAc(b1-4)GlcNAc
# Outline: as §1
# [9] = biological target: Fuc(a1-2)[GalNAc(a1-3)]Gal(b1-4)GlcNAc(b1-3)Gal(b1-4)GlcNAc(b1-3)Gal(b1-4)GlcNAc
# Outline: as §1
# [10] = biological target: Gal(a1-3)[Gal(a1-4)]Gal(b1-4)GlcNAc
# Outline: as §1
# [11] = biological target: Gal(b1-3)GlcNAc(a1-6)Gal(b1-4)GlcNAc
# Outline: as §1
# Gal(b1-3)GlcNAc6S = biological target: Gal(b1-3)GlcNAc6S
# Outline: as §1
# [12] = biological target: Gal(b1-3)[Neu5Ac(a2-6)]GlcNAc(b1-4)Gal(b1-4)Glc
# Outline: as §1
# [13] = biological target: Gal(b1-3)[Neu5Ac(b2-6)]GalNAc
# Outline: as §1
# Gal(b1-4)Glc6S = biological target: Gal(b1-4)Glc6S
# Outline: as §1
# [14] = biological target: Gal(b1-4)GlcNAc(b1-2)Man(a1-3)Man(b1-4)GlcNAc(b1-4)GlcNAc
# Outline: as §1
# [15] = biological target: Gal(b1-4)GlcNAc(b1-2)[Gal(b1-4)GlcNAc(b1-6)]Man(a1-6)[Gal(b1-4)GlcNAc(b1-2)Man(a1-3)]Man(b1-4)GlcNAc(b1-4)[Fuc(a1-6)]GlcNAc
# Outline: as §1
# [16] = biological target: Gal(b1-4)GlcNAc(b1-2)[Gal(b1-4)GlcNAc(b1-6)]Man(a1-6)[GlcNAc(b1-4)][Gal(b1-4)GlcNAc(b1-2)Man(a1-3)]Man(b1-4)GlcNAc(b1-4)GlcNAc
# Outline: as §1
# [17] = biological target: Gal(b1-4)GlcNAc(b1-3)Gal(b1-4)GlcNAc(b1-3)[Gal(b1-4)GlcNAc(b1-3)Gal(b1-4)GlcNAc(b1-6)]GalNAc
# Outline: as §1
# [18] = biological target: Gal(b1-4)GlcNAc(b1-3)Gal(b1-4)GlcNAc(b1-6)[Gal(b1-3)]GalNAc
# Outline: as §1
# [19] = biological target: Gal(b1-4)GlcNAc(b1-3)GalNAc
# Outline: as §1
# Gal6S(b1-4)Glc6S = biological target: Gal6S(b1-4)Glc6S
# Outline: as §1
# GalNAc(b1-4)GlcNAc = biological target: GalNAc(b1-4)GlcNAc
# Outline: as §1
# Glc(b1-4)Glc = biological target: Glc(b1-4)Glc
# Outline: as §1
# [20] = biological target: GlcNAc(a1-4)Gal(b1-3)GlcNAc
# Outline: as §1
# [21] = biological target: GlcNAc(b1-2)[GlcNAc(b1-6)]Man(a1-6)[GlcNAc(b1-4)][GlcNAc(b1-2)Man(a1-3)]Man(b1-4)GlcNAc(b1-4)GlcNAc
# Outline: as §1
# [22] = biological target: GlcNAc(b1-3)Gal(b1-4)GlcNAc(b1-6)[Gal(b1-3)]GalNAc
# Outline: as §1
# [23] = biological target: GlcNAc(b1-3)[GlcNAc(b1-6)]Gal(b1-4)GlcNAc
# Outline: as §1
# Kdn(a2-3)Gal(b1-3)GalNAc = biological target: Kdn(a2-3)Gal(b1-3)GalNAc
# Outline: as §1
# Man(a1-2)Man(a1-3)Man = biological target: Man(a1-2)Man(a1-3)Man
# Outline: as §1
# [24] = biological target: Man(a1-2)Man(a1-3)[Man(a1-6)]Man(a1-6)[Man(a1-2)Man(a1-3)]Man(b1-4)GlcNAc(b1-4)GlcNAc
# Outline: as §1
# [25] = biological target: Man(a1-3)[Man(a1-6)]Man(a1-6)[Man(a1-3)]Man
# Outline: as §1
# [26] = biological target: Neu5Ac(a2-3)Gal(b1-3)GlcNAc
# Outline: as §1
# [27] = biological target: Neu5Ac(a2-3)Gal(b1-3)GlcNAc(b1-3)Gal(b1-4)GlcNAc
# Outline: as §1
# [28] = biological target: Neu5Ac(a2-3)Gal(b1-3)GlcNAc(b1-6)GalNAc
# Outline: as §1
# [29] = biological target: Neu5Ac(a2-3)Gal(b1-4)GlcNAc(b1-2)Man(a1-3)[Neu5Ac(a2-6)Gal(b1-4)GlcNAc(b1-2)Man(a1-6)]Man(b1-4)GlcNAc(b1-4)GlcNAc
# Outline: as §1
# [30] = biological target: Neu5Ac(a2-3)Gal(b1-4)GlcNAc(b1-2)[Neu5Ac(a2-3)Gal(b1-4)GlcNAc(b1-6)]Man(a1-6)[Neu5Ac(a2-3)Gal(b1-4)GlcNAc(b1-2)Man(a1-3)]Man(b1-4)GlcNAc(b1-4)GlcNAc
# Outline: as §1
# [31] = biological target: Neu5Ac(a2-3)Gal(b1-4)[Fuc(a1-3)]GlcNAc(b1-3)Gal(b1-4)[Fuc(a1-3)]GlcNAc(b1-3)Gal(b1-4)[Fuc(a1-3)]GlcNAc
# Outline: as §1
# [32] = biological target: Neu5Ac(a2-3)Gal(b1-4)[Fuc(a1-3)]GlcNAc(b1-3)GalNAc
# Outline: as §1
# [33] = biological target: Neu5Ac(a2-3)Gal(b1-4)[Fuc(a1-3)]GlcNAc(b1-6)[Neu5Ac(a2-3)Gal(b1-3)]GalNAc
# Outline: as §1
# [34] = biological target: Neu5Ac(a2-3)Gal6S(b1-4)GlcNAc
# Outline: as §1
# Neu5Ac(a2-3)GalNAc = biological target: Neu5Ac(a2-3)GalNAc
# Outline: as §1
# [35] = biological target: Neu5Ac(a2-3)[GalNAc(b1-4)]Gal(b1-4)Glc
# Outline: as §1
# [36] = biological target: Neu5Ac(a2-6)Gal(b1-4)GlcNAc
# Outline: as §1
# [37] = biological target: Neu5Ac(a2-6)Gal(b1-4)GlcNAc(b1-2)Man
# Outline: as §1
# [38] = biological target: Neu5Ac(a2-6)Gal(b1-4)GlcNAc(b1-2)[Neu5Ac(a2-6)Gal(b1-4)GlcNAc(b1-4)]Man(a1-3)[GlcNAc(b1-4)][Neu5Ac(a2-6)Gal(b1-4)GlcNAc(b1-2)[Neu5Ac(a2-6)Gal(b1-4)GlcNAc(b1-6)]Man(a1-6)]Man(b1-4)GlcNAc(b1-4)GlcNAc
# Outline: as §1
# [39] = biological target: Neu5Ac(a2-6)Gal(b1-4)GlcNAc(b1-3)Gal(b1-4)GlcNAc(b1-3)[Neu5Ac(a2-6)Gal(b1-4)GlcNAc(b1-3)Gal(b1-4)GlcNAc(b1-6)]GalNAc
# Outline: as §1
# [40] = biological target: Neu5Ac(a2-6)Gal(b1-4)GlcNAc(b1-6)GalNAc
# Outline: as §1
# [41] = biological target: Neu5Ac(a2-6)Gal(b1-4)GlcNAc(b1-6)[Gal(b1-3)GlcNAc(b1-3)]Gal(b1-4)Glc
# Outline: as §1
# [42] = biological target: Neu5Ac(a2-6)GlcNAc(b1-4)GlcNAc
# Outline: as §1
# [43] = biological target: Neu5Ac(a2-8)Neu5Ac(a2-8)Neu5Ac(a2-3)[GalNAc(b1-4)]Gal(b1-4)Glc
# Outline: as §1
# [44] = biological target: Neu5Ac(a2-8)Neu5Gc(a2-3)Gal(b1-4)GlcNAc
# Outline: as §1
# Neu5Gc(a2-6)GalNAc = biological target: Neu5Gc(a2-6)GalNAc
# Outline: as §1
binder,measurement,setting,value
B1,glycan array binding signal (z-score),[1],-0.799
same,glycan array binding signal (z-score),[2],0.314
same,glycan array binding signal (z-score),[3],-0.348
same,glycan array binding signal (z-score),[4],2.03
same,glycan array binding signal (z-score),Fuc(a1-2)Gal(b1-4)Glc6S,2.24
same,glycan array binding signal (z-score),Fuc(a1-2)Gal6S(b1-4)Glc,2.73
same,glycan array binding signal (z-score),[5],0.15
same,glycan array binding signal (z-score),[6],0.311
same,glycan array binding signal (z-score),[7],0.074
same,glycan array binding signal (z-score),[8],0.042
same,glycan array binding signal (z-score),[9],-0.561
same,glycan array binding signal (z-score),[10],3.57
same,glycan array binding signal (z-score),[11],-0.215
same,glycan array binding signal (z-score),Gal(b1-3)GlcNAc6S,-0.497
same,glycan array binding signal (z-score),[12],0.099
same,glycan array binding signal (z-score),[13],-1.21
same,glycan array binding signal (z-score),Gal(b1-4)Glc6S,0.084
same,glycan array binding signal (z-score),[14],-0.296
same,glycan array binding signal (z-score),[15],-0.583
same,glycan array binding signal (z-score),[16],-0.45
same,glycan array binding signal (z-score),[17],-0.105
same,glycan array binding signal (z-score),[18],4.7
same,glycan array binding signal (z-score),[19],-0.885
same,glycan array binding signal (z-score),Gal6S(b1-4)Glc6S,3.4
same,glycan array binding signal (z-score),GalNAc(b1-4)GlcNAc,-0.29
same,glycan array binding signal (z-score),Glc(b1-4)Glc,-0.903
same,glycan array binding signal (z-score),[20],0.178
same,glycan array binding signal (z-score),[21],-1.21
same,glycan array binding signal (z-score),[22],-0.575
same,glycan array binding signal (z-score),[23],-0.97
same,glycan array binding signal (z-score),Kdn(a2-3)Gal(b1-3)GalNAc,1.92
same,glycan array binding signal (z-score),Man(a1-2)Man(a1-3)Man,1.24
same,glycan array binding signal (z-score),[24],-0.161
same,glycan array binding signal (z-score),[25],2.67
same,glycan array binding signal (z-score),[26],0.177
same,glycan array binding signal (z-score),[27],-0.891
same,glycan array binding signal (z-score),[28],-0.09
same,glycan array binding signal (z-score),[29],0.576
same,glycan array binding signal (z-score),[30],-0.695
same,glycan array binding signal (z-score),[31],0.228
same,glycan array binding signal (z-score),[32],0.921
same,glycan array binding signal (z-score),[33],3.23
same,glycan array binding signal (z-score),[34],0.553
same,glycan array binding signal (z-score),Neu5Ac(a2-3)GalNAc,0.608
same,glycan array binding signal (z-score),[35],-1.43
same,glycan array binding signal (z-score),[36],0.634
same,glycan array binding signal (z-score),[37],-0.24
same,glycan array binding signal (z-score),[38],-0.206
same,glycan array binding signal (z-score),[39],0.075
same,glycan array binding signal (z-score),[40],0.144
same,glycan array binding signal (z-score),[41],-1.1
same,glycan array binding signal (z-score),[42],-0.51
same,glycan array binding signal (z-score),[43],0.28
same,glycan array binding signal (z-score),[44],12.9
same,glycan array binding signal (z-score),Neu5Gc(a2-6)GalNAc,1.92
